The values below come from the supplement of paper PMC6555819.

Holding throughout (assay): PBM binding z-score (relative to random genomic background probes); higher = stronger binding; sequences stand for … in GC…GCGATTGACAGCGTAGAATGAAGG
In assay [1] the test system is FXR:RXRa (NR concentration 270 nM, RXRa partner concentration 90 nM). In short, it runs like this:
(§1)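 Regression normalization was applied to scanned fluorescence from custom Agilent 4×180K protein-binding microarrays. Before scanning, arrays were incubated 1 h with ligand-free nuclear receptor dimers, and binding was detected with antibodies against each partner (one per run). Binding z-scores use the random background probes as reference.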

For assay [2], the system named is LXRa:RXRa (NR concentration 270 nM, RXRa partner concentration 90 nM). In outline:
as §1

Assay [3] concerns LXRa homodimer (NR concentration 270 nM). In short, it runs like this:
as §1

The test system of assay [4] is LXRb:RXRa (NR concentration 270 nM, RXRa partner concentration 90 nM). In outline:
as §1

The test system of assay [5] is LXRb homodimer (NR concentration 270 nM). In outline:
as §1

Assay [6] concerns PPARa:RXRa (NR concentration 270 nM, RXRa partner concentration 90 nM). In outline: as §1
The subject of assay [7] is PPARg:RXRa (NR concentration 180 nM, RXRa partner concentration 90 nM). In short, it runs like this:
as §1

The subject of assay [8] is PPARg:RXRa 270nM:90nM, anti-RXR (NR concentration 270 nM, RXRa partner concentration 90 nM). In outline: as §1
Assay [9] concerns PPARg:RXRa 30nM:10nM, anti-RXR (NR concentration 30 nM, RXRa partner concentration 10 nM). In short, it runs like this: as §1
For assay [10], the system named is PPARg:RXRa 90nM:30nM, anti-RXR (NR concentration 90 nM, RXRa partner concentration 30 nM). In short, it runs like this:
as §1

Assay [11] deals with PPARg:RXRa DBDmut IVT, anti-RXR (DBD mutation: RXRa K156A/R161A, NR concentration 270 nM, RXRa partner concentration 90 nM). In short, it runs like this: as §1
Assay [12] deals with PPARg:RXRa IVT, anti-PPARg (NR concentration 270 nM, RXRa partner concentration 90 nM). In outline: as §1
For assay [13], the system named is PPARg DBDmut:RXRa IVT, anti-PPARg (DBD mutation: PPARg1 K132A/R137A, NR concentration 270 nM, RXRa partner concentration 90 nM). In short, it runs like this: as §1
Assay [14] has as its system PPARg DBDmut IVT, anti-PPARg (DBD mutation: PPARg1 K132A/R137A, NR concentration 270 nM). In outline:
as §1

Assay [15] relates to PPARg homodimer (NR concentration 180 nM). In short, it runs like this: as §1
Assay [16] concerns PXR:RXRa (NR concentration 270 nM, RXRa partner concentration 90 nM). In short, it runs like this:
as §1

The test system of assay [17] is PXR homodimer (NR concentration 270 nM). In short, it runs like this: as §1
The test system of assay [18] is RARa:RXR (NR concentration 270 nM, RXRa partner concentration 90 nM). In short, it runs like this:
as §1

Assay [19] relates to RARa homodimer (NR concentration 270 nM). In short, it runs like this: as §1
For assay [20], the system named is RARb:RXRa (NR concentration 270 nM, RXRa partner concentration 90 nM). In outline:
as §1

In the case of CAATCTAGGTCAAGGTCAAAGTCGGTTTGTGCCA, the PBM binding z-score in assay [1] worked out at 6.74; in assay [2], 5.74; in assay [3], 4.27; in assay [4], 4.52; in [5] it was 1.81; in assay [6] it was 6.18. Moreover, the PBM binding z-score in [7] worked out at 9.73; in assay [8] it was 8.06; in [9] it was 6.64; in assay [10], 8.19; in [11], 8.63; in [12] it was 8.84. Moreover, the PBM binding z-score in assay [13] worked out at 5.16; in assay [14], 1.26; in assay [15], 4.33; in assay [16] it was 5.3; in [17] it was 1.93; in assay [18] it was 5.63. Also, the PBM binding z-score came out at 1.12 in assay [19] and 4.9 in assay [20].
As for CAAACAGGGTCAGCTAGGCCAGAGTAGGGACGGC, the PBM binding z-score in assay [1] is 4.65; in assay [2] it was 2.73; in [3], -0.316; in assay [4], 2.21; in assay [5] it was 0.0212; in assay [6] it was 4.47. Besides, the PBM binding z-score stood at 3.5 in assay [7]; 3.57 in [8]; 0.838 in [9]; 2.35 in assay [10]; 2.12 in assay [11]; 2.9 in assay [12]. Further, the PBM binding z-score was 0.368 in [13]; 0.041 in [14]; 1.74 in assay [15]; 2.42 in assay [16]; 0.185 in assay [17]; 3.18 in [18]. For the same sequence, the PBM binding z-score in assay [19] was 0.11; in assay [20] it was 3.96.
Consider TGAATGATGTTAAAGATCAGGGAACGTGGCGTCG, for which the PBM binding z-score in [1] is 0.0753; in assay [2] it was 0.0362; in assay [3], -0.207; in assay [4], -0.167; in assay [5], 0.281; in assay [6], 0.925. Besides, the PBM binding z-score was 1.32 in [7]; 2.98 in assay [8]; 1.82 in [9]; 2.49 in [10]; -0.672 in assay [11]; 0.00051 in assay [12]. Moreover, the PBM binding z-score in [13] is 0.678; in [14], 0.88; in assay [15], 0.216; in assay [16] it was -0.226; in assay [17], 0.0908; in assay [18], -0.242. For the same sequence, the PBM binding z-score is 0.502 in assay [19] and -0.0162 in assay [20].
Take TCAGACAGGTGAAGGTAACACAGGTACGCAGTCG: the PBM binding z-score in assay [1] was determined as 1.04; in assay [2] it was 1.17; in [3], 0.113; in [4], 1.01; in assay [5] it was 0.0867; in assay [6] it was 1.53. The PBM binding z-score in assay [7] was 1.29; in assay [8] it was 2.67; in assay [9], 3.9; in assay [10], 3.28; in assay [11] it was 2.57; in assay [12] it was 1.37. In addition, the PBM binding z-score in assay [13] was -0.146; in assay [14], 0.0418; in [15], 1.19; in assay [16] it was 1.02; in [17] it was 0.463; in assay [18] it was 1.28. For the same sequence, the PBM binding z-score in assay [19] worked out at 0.787; in assay [20], 1.32.
In the case of TCTGCTAGGTCAACGATGGTTAGCTAATCTGCTA, the PBM binding z-score in [1] is 3.1; in assay [2] it was 2.08; in assay [3], -0.301; in [4] it was 1.46; in assay [5], -0.085; in [6], 3.09. The PBM binding z-score in assay [7] worked out at 2.34; in [8], 3.09; in [9], 1.82; in assay [10] it was 2.54; in assay [11], 4.04; in assay [12], 4.11. The PBM binding z-score in assay [13] was 0.206; in assay [14] it was 0.0855; in assay [15], 0.625; in assay [16], 1.24; in [17] it was -0.803; in [18], 2.11. Also, the PBM binding z-score in assay [19] was -0.888; in assay [20], 4.14.
For CCAGACAGGTGAAAGGTAACTCTGTCTGGTACGC, the PBM binding z-score in assay [1] was 0.257; in assay [2], 1.07; in [3], -0.318; in assay [4], 0.89; in assay [5], -0.274; in assay [6] it was 3.45. Moreover, the PBM binding z-score in assay [7] amounted to 5.57; in [8] it was 6.03; in [9], 4.71; in assay [10], 5.8; in assay [11] it was 2.33; in [12] it was 3.16. Further, the PBM binding z-score in assay [13] was 0.131; in [14], -0.269; in assay [15] it was 0.283; in assay [16], 1.16; in [17], -0.171; in [18], 2.16. The results for the PBM binding z-score in [19] and in assay [20] were -0.0874 and 1.24, respectively.
